The record followed here is PubChem BioAssay (Tox21).

The nature of experiment [1]: qHTS assay to identify small molecule agonists of the estrogen receptor alpha (ER-alpha) signaling pathway in the presence of an antagonist - cell viability counter screen (AID 1259386).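 Also: series mostly up to about 92 µM; cells exposed to compounds for 22 h at 37 °C before the viability read; nearly all actives have a fitted effect of over 30% in size.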 The essentials: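 Cells are starved of estrogens for 5 days in charcoal-stripped serum, seeded for 24hr and co-treated with ICI-182,780 (10.0nM final) and test compounds. After 22hr at 37C, viability is read as CellTiter-Fluor fluorescence.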
For orientation: Quantitative high-throughput screening tests each substance at several concentrations.

Experiment [2] concerns the target Progesterone receptor (Homo sapiens) (UniProt P06401). In words: qHTS assay to identify small molecule agonists of the progesterone receptor (PR) signaling pathway (AID 1346784; calls by dose curve; also: nearly all actives have a fitted effect of over 30% in size). The method, boiled down:
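Using charcoal-stripped serum (2%) to limit endogenous steroids, PR-UAS-bla HEK 293T cells received compounds for 16 hr at 37C after 6 hr plating; beta-lactamase FRET fluorescence was recorded following 2 hr substrate loading at room temperature.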

Experiment [3] shares this target. Nature of the experiment: qHTS assay to identify small molecule antagonists of the progesterone receptor (PR) signaling pathway (AID 1346795; active = well fitted inhibition curve with a large enough effect in the signal ratio in the repeat runs, not every such curve was filed as active; the % refers to the signal ratio; also: potency is read from the fitted curve at half-maximal effect). The method, boiled down:
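Inhibition of R5020-induced (1 nM final) beta-lactamase reporter signal in PR-UAS-bla HEK293T cells was scored by FRET fluorescence after overnight (16 hr) compound treatment.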

Experiment [4] in a line: qHTS assay to identify small molecule antagonists of the progesterone receptor (PR) signaling pathway - cell viability counter screen (AID 1346798). Also: series mostly up to about 92 µM; nearly all actives have a fitted effect of over 50% in size. The essentials:
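ATP content as viability readout: CellTiter-Glo luminescence, 30 min room temperature, in PR-UAS-bla HEK293T cells after 16 hr compound/R5020 treatment at 37C and 5% CO2.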

A short description of experiment [5]: qHTS assay to identify small molecule antagonists of the TGF-beta/Smad signaling pathway - cell viability counter screen (AID 1346824). Also: nearly all actives have a fitted effect of over 50% in size. The method, boiled down: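 Cytotoxicity counter-screen run in the same wells as the beta-lactamase Smad reporter read: CellTiter-Glo luminescence after 30 min at room temperature. HEK 293T SBE-bla cells had 5 hr compound exposure at 37 C with TGF-beta1 (0.25 ng/mL stock).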

Experiment [6] is described as follows: qHTS assay to identify small molecule agonists of the TGF-beta/Smad signaling pathway - cell viability counter screen (AID 1346829). Also: top concentration of the series differs between compounds; nearly all actives have a fitted effect of over 45% in size. The method, boiled down: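 Compound-treated SBE-bla HEK 293T cells (5 hr, 37 C) were assessed for viability with CellTiter-Glo in parallel with the reporter read.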
Experiment [7] can be described thus: qHTS assay to identify small molecule agonists of the TGF-beta/Smad signaling pathway (AID 1346859; active = well fitted activation curve with a large enough effect in the signal ratio in the repeat runs, not every such curve was filed as active; the % refers to the signal ratio; also: series mostly up to about 77 µM). The essentials:
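Stable Smad binding element-beta-lactamase HEK 293T cells; 5 hr compound exposure at 37 C under 5% CO2; 2 hr room-temperature substrate step; fluorescence excited at 405 nm, collected at 460 nm and 530 nm.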

The target of experiment [8] is Thyrotropin-releasing hormone receptor (Homo sapiens) (UniProt P34981). In words: qHTS assay to identify small molecule antagonists of the thyrotropin-releasing hormone receptor (TRHR) signaling pathway (AID 1346877; active = well fitted inhibition curve with a large enough effect in the repeat runs, not every such curve was filed as active; also: series mostly up to about 51 µM). The method, boiled down: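 Cells (TRHR-HEK293) are plated and kept 18 h at 37 °C/5% CO2. A calcium-sensitive dye is added for 2 h, compound follows for 5 min at room temperature, and TRH is then given at 1 nM final.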
Thyrotropin-releasing hormone receptor (Homo sapiens), sequence (P34981 whole entry, looked up): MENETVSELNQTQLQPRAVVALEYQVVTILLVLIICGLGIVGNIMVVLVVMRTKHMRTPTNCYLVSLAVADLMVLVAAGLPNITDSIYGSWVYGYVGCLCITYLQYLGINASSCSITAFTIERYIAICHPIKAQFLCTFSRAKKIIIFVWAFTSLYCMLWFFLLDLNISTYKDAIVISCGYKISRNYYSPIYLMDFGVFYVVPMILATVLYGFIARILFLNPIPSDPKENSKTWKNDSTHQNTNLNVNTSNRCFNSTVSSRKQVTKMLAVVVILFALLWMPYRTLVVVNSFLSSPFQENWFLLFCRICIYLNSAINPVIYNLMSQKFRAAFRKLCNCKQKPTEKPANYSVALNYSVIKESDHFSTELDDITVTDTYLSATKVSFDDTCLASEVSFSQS

Experiment [9] has the same target. Nature of the experiment: qHTS assay to identify small molecule agonists of the thyrotropin-releasing hormone receptor (TRHR) signaling pathway (AID 1346891; calls by dose curve;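 also: HEK293 cells expressing TRHR with calcium dye readout; series mostly up to about 58 µM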). The method, boiled down:
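In 1536-format, 1500 TRHR-Hek293 cells per well grew 18 h, took up calcium dye for 2 h at 37 °C, received compound, and were read kinetically; 15-point titrations, triplicates.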

Experiment [10] can be described thus: Human pregnane X receptor (PXR) small molecule agonists, qHTS cell viability counter screen (AID 1346977). Also: nearly all actives have a fitted effect of over 50% in size. The method, boiled down: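 Readout is CellTiter-Fluor fluorescence from PXR-Luc HepG2 cells. Plated cells rested 5hr, then were treated with compounds for 24hr at 37C and 5% CO2, with reagent present during the last hour.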
A short description of experiment [11]: Caspase-3/7 induction in HepG2 cells by small molecules, qHTS assay (AID 1346978). Also: nearly all actives have a fitted effect of over 15% in size. The method, boiled down:
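Caspase-3/7 induction was measured by Caspase-Glo 3/7 luminescence (30 min, room temperature) after a 17 hr compound exposure of wild-type HepG2 cells seeded at 2,000 per well and pre-incubated 5 hr.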

Experiment [12] is described as follows: Caspase-3/7 induction in CHO-K1 cells by small molecules, qHTS cell viability counter screen (AID 1346979). Also: nearly all actives have a fitted effect of over 35% in size. The essentials:
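To flag cytotoxic compounds, treated CHO-K1 wild-type cells were given CellTiter-Fluor at 16hr and read fluorescently after 1hr at 37C; the caspase-3/7 luminescence was measured in these same wells.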

The nature of experiment [13]: Caspase-3/7 induction in CHO-K1 cells by small molecules, qHTS assay (AID 1346980). Also: nearly all actives have a fitted effect of over 15% in size. The method, boiled down: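 Luminescent Caspase-Glo 3/7 read (30min, room temperature) quantified apoptosis induction. Cells were wild-type CHO-K1, treated with compound for 17hr at 37 C and 5% CO2.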
The nature of experiment [14]: Caspase-3/7 induction in HepG2 cells by small molecules, qHTS cell viability counter screen (AID 1346981). Also: series mostly up to about 92 µM; nearly all actives have a fitted effect of over 30% in size. The method, boiled down: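 Steps: seed 2,000 HepG2 cells per well; incubate 5 hr at 37 C; pin-add compounds in DMSO; incubate 16 hr; add CellTiter-Fluor; after 1 hr at 37 C and 5% CO2, read fluorescence.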
Experiment [15] addresses Nuclear receptor subfamily 1 group I member 2 (Homo sapiens) (UniProt O75469). In words: Human pregnane X receptor (PXR) small molecule agonists, qHTS assay (AID 1346982). Also: nearly all actives have a fitted effect of over 35% in size. Also: potency is read from the fitted curve at half-maximal effect. The method, boiled down: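 Agonist mode qHTS: PXR-Luc HepG2 cells plated 5 hr before DMSO-dissolved compounds were pinned in, cultured 24 hr at 37 C, 5% CO2; ONE-Glo luminescence readout.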
The target in experiment [16] is Cytochrome P450 2D6 (Homo sapiens) (UniProt P10635). In words: Cytochrome P450 Family 2 Subfamily D Member 6 (CYP2D6) small molecule antagonists: luciferase reporter qHTS assay (AID 1671196). Also: nearly all actives have a fitted effect of over 50% in size. Also: potency is read from the fitted curve at half-maximal effect. The method, boiled down:
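P450-Glo format: CYP2D6 converts a proluciferin substrate to luciferin in an NADPH-driven reaction lasting 1 h at room temperature. Light output, proportional to CYP2D6 activity, reflects interference by test chemicals.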
In general terms: Reporter assays use an easily measured gene product as a stand-in for the process of interest.

Experiment [17] has as its target Nuclear receptor subfamily 1 group I member 2 (Rattus norvegicus) (UniProt Q9R1A7). Nature of the experiment: Rat pregnane X receptor (rPXR) activation by small molecules, qHTS assay (AID 1346983). Also: nearly all actives have a fitted effect of over 20% in size. To be noted: rPXR luciferase reporter cells, One-Glo luminescence, 24 h; max activation: active compounds read high. The essentials:
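Luminescent readout (One-Glo luciferase, 30 min room temperature) followed 24 hr compound treatment at 37 C of rPXR cells plated 2,000 per well and preincubated 5hr; qHTS format with compounds delivered in DMSO.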

Experiment [18] deals with Nuclear receptor subfamily 1 group I member 2 (Homo sapiens) (UniProt O75469). Nature of the experiment: CYP3A4 induction through human pregnane X receptor (PXR) by small molecules, qHTS assay (AID 1346984). Also: nearly all actives have a fitted effect of over 40% in size. The method, boiled down:
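Steps: seed DPX-2 cells, 5 hr at 37C; pin-transfer compounds; 24 hr at 37C; add Luciferin-IPA (3uM final), 3 hr at 37C; add One-Glo, 30 min RT; read luminescence.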

Experiment [19] has the same target. Nature of the experiment: Human pregnane X receptor (PXR) activation by small molecules, qHTS assay (AID 1346985). Also: nearly all actives have a fitted effect of over 40% in size. The essentials:
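DPX-2 cells (HepG2 co-transfected with a PXR response element and a CYP3A4-promoter luciferase construct) were seeded at 2,000 per well, rested 5 hr at 37C, then exposed to DMSO-dissolved compounds for 24 hr. Activation was read as luciferase luminescence.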

The structures appear in SMILES notation. Values without a mark were called inactive. Inconclusive results are not listed. Calls of active or inactive are those of the source. Unless noted, calls follow the shape of the dose curve; as a rule, active = well fitted curve in the direction sought with a large enough effect in the repeat runs; inconclusive = weak or mixed curves; inactive = no such curve, though single readings can be large; an effect the other way counts as inactive or inconclusive.
% is scaled to controls: 0 for no effect and ±100 for the full control effect.

Progesterone receptor (Homo sapiens), sequence (P06401 whole entry, looked up): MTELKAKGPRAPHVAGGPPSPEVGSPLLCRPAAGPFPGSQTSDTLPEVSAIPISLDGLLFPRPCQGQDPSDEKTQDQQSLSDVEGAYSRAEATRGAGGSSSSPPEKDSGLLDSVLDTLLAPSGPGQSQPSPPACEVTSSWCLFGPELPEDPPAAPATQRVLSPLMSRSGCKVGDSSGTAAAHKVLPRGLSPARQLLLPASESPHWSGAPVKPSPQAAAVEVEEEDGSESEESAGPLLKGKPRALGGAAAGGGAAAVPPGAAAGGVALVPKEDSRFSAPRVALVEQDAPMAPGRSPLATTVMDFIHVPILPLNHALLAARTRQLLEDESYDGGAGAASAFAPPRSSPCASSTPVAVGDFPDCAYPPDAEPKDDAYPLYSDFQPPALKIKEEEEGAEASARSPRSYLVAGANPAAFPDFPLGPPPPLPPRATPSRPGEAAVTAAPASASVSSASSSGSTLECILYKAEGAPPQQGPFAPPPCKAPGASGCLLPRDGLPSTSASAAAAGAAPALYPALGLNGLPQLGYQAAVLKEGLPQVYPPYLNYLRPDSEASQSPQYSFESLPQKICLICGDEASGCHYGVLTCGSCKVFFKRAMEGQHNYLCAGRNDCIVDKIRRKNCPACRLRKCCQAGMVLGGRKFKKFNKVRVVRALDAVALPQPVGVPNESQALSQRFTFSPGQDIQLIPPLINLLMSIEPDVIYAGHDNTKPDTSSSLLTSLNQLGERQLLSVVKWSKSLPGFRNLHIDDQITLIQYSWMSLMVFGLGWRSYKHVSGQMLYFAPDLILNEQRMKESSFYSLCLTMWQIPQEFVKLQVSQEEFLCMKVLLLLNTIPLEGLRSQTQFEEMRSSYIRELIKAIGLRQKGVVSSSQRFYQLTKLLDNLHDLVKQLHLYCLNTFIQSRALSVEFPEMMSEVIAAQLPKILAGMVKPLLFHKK
Cytochrome P450 2D6 (Homo sapiens), sequence (P10635 whole entry, looked up): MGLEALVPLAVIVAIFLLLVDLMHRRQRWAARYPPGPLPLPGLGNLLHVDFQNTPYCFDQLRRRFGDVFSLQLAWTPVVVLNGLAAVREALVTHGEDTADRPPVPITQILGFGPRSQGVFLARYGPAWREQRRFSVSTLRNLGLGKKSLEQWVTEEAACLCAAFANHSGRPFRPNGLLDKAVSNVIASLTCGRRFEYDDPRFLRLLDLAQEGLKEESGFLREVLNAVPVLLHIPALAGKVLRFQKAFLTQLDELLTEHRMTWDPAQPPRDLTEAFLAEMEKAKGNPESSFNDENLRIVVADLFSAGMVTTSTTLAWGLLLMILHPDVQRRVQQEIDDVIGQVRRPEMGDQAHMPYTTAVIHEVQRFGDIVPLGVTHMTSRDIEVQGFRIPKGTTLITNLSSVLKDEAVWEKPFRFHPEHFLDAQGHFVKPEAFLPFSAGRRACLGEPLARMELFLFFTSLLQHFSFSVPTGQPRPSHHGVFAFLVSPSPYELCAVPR
Nuclear receptor subfamily 1 group I member 2 (Homo sapiens), sequence (O75469 whole entry, looked up): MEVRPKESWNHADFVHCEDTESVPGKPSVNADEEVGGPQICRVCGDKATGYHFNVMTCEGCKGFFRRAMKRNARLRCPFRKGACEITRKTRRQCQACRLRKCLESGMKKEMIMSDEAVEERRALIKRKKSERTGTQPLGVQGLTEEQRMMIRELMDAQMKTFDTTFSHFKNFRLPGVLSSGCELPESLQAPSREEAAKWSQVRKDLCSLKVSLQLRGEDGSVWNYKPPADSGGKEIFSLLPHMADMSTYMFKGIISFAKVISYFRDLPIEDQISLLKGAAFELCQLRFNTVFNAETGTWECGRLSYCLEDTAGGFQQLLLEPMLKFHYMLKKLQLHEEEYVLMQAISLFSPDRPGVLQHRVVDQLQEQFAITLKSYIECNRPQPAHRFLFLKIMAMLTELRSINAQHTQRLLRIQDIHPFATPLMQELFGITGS
Nuclear receptor subfamily 1 group I member 2 (Rattus norvegicus), sequence (Q9R1A7 whole entry, looked up): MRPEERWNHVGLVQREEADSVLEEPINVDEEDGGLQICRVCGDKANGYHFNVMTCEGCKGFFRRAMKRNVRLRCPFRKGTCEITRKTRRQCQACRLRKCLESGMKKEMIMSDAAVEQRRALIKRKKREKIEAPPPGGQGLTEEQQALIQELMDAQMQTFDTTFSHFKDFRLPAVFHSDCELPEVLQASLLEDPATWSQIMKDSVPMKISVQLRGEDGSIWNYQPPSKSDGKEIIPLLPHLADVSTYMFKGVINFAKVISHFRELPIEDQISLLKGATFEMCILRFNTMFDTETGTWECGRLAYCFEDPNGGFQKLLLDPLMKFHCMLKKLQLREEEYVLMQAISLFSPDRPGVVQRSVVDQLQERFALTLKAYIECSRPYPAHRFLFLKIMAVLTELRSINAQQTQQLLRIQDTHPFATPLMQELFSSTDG

Take `C#CCOC(=O)[C@@H](C)Oc1ccc(Oc2ncc(Cl)cc2F)cc1`: the Potency result in experiment [1], in experiment [3], in experiment [4], in experiment [5], in experiment [6] and in experiment [9] was “inactive” each time. Besides, the Potency result in experiment [10], in experiment [12], in experiment [13], in experiment [14] and in experiment [15] was “inactive” throughout. The outcome in experiment [2], in experiment [7], in experiment [8] and in experiment [11] was inactive.

Regarding `C=C(C)C(=O)OCCN(C)C`, the Potency result in experiment [1], in experiment [3], in experiment [4], in [5], in experiment [6] and in [9] was “inactive” in each case. The Potency entry in experiment [10], in experiment [12], in [13], in [14], in experiment [15] and in experiment [16] was “inactive” throughout. Moreover, the molecule was classed as inactive in experiment [2], in experiment [7], in experiment [8] and in experiment [11].

For `CC(=O)c1ccc2c(c1)[C@H](NC(=O)c1ccc(F)cc1)[C@@H](O)C(C)(C)O2`, the Potency entry in experiment [1], in experiment [3], in experiment [4], in experiment [5], in experiment [6] and in experiment [9] was “inactive” each time. For the same molecule, the Potency result in experiment [10], in experiment [13] and in experiment [15] was “inactive” throughout. Moreover, the call in experiment [2], in [7], in [8] and in [11] was inactive. Moreover, the Potency in [16] was 18.8 µM (active).

For `O=C(CC(=O)c1ccccc1)c1ccccc1`, the Potency entry in experiment [1], in [4], in [5], in experiment [6], in experiment [13] and in [14] was “inactive” throughout. Also, the outcome in [2] and in experiment [7] was inactive. The Potency in experiment [3] and in [15] was 65.7 µM (active) throughout.

Regarding `CCOC(=S)SSC(=S)OCC`, the Potency entry in [1], in experiment [3], in [4], in [5], in [6] and in experiment [10] was “inactive” each time. Moreover, the Potency entry in experiment [12], in experiment [13], in experiment [14], in [15], in experiment [18] and in [19] was “inactive” throughout. The outcome in experiment [2], in experiment [7] and in experiment [11] was inactive. Further, in experiment [17], the max activation was -2.15%.

Take `O=c1c2ccccc2nnn1CCl`: the Potency result in experiment [1], in [3], in experiment [4], in [5], in experiment [6] and in [9] was “inactive” throughout. Besides, the Potency entry in experiment [10], in [12], in [13] and in experiment [14] was “inactive” throughout. For the same molecule, the outcome in experiment [2], in experiment [7] and in experiment [8] was inactive. Also, the Potency in experiment [15] was 61.1 µM (active); in experiment [16], 14.2 µM (active).

For `NCc1ccccc1`, the Potency entry in experiment [1], in experiment [3], in [4], in [5], in [6] and in experiment [9] was “inactive” each time. Also, the Potency result in [10], in [12], in [13], in [14] and in experiment [15] was “inactive” each time. Also, the molecule was classed as inactive in experiment [2], in [7] and in experiment [8]. Also, the Potency in [16] is 31.7 µM (active).

Turning to `CC[C@@H]1C[C@H](N(Cc2cc(C(F)(F)F)cc(C(F)(F)F)c2)C(C)=O)c2cc(C(F)(F)F)ccc2N1C(=O)OC(C)C`, the Potency result in [1], in [3], in experiment [4], in experiment [5], in experiment [6] and in [9] was “inactive” throughout. The Potency result in experiment [10], in experiment [12], in experiment [13] and in experiment [16] was “inactive” in each case. Moreover, the molecule was classed as inactive in [2], in experiment [7], in [8] and in experiment [11]. Further, the Potency in experiment [15] was 0.77 µM (active).

Turning to `CC1=CC(=O)/C(=C(/C)O)C(=O)O1`, the Potency result in experiment [1], in experiment [3], in experiment [4], in experiment [5], in experiment [6] and in experiment [9] was “inactive” throughout. The Potency entry in [10], in experiment [12], in experiment [13], in experiment [14], in [15] and in experiment [16] was “inactive” each time. In addition, the result in experiment [2], in experiment [7] and in experiment [8] was inactive.
